MCL1 BIM primary – MCL1-BIM-BH3 interaction inhibition (human) | actives 0.68% (n = 320,000) | GST-MCL1 / FITC-Bim-BH3 fluorescence polarization | inhibition, % at 10.9 µM;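 active = inhibition above the mean inhibition of all tested compounds plus 3 SD, set per campaign, cut at about 40% in these data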;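 also: 0% = DMSO wells and 100% = unlabeled Bim-BH3 peptide control; higher means more loss of mP so more displacement of Bim peptide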
Mcl1 Noxa PPI – Mcl-1/Noxa interaction inhibition | TR-FRET Mcl-1/Noxa peptide binding, 2 h | inhibition, % at 21.7 µM | actives 1.5% (n = 220,000) | AID 1022;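 active = compounds that cut the protein-peptide binding signal by more than 50% relative to plate controls in a single-dose test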;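 also: His-tagged Mcl-1 with rhodamine Noxa BH3 peptide and terbium anti-His antibody; 0% = Mcl-1 plus Noxa peptide wells and 100% = peptide-only wells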
Mcl-1 Bim block – human Bim-Mcl-1 interaction inhibition. Q07820. Bead-based flow cytometry, Bim peptide-Mcl-1 binding. inhibition, % at 10 µM. actives 0.1% (n = 190,000); in the data active = inhibition above about 40%;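 also: 0% = no compound tracer wells and 100% = peptide blocker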
GLD-1 TGE inh – GLD-1-TGE RNA interaction inhibition (C. elegans). Q17339. inhibition, % at 5.96 µM. actives 0.44% (n = 320,000). purified GLD-1 + fluorescein TGE RNA, fluorescence polarization;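 active = percent inhibition above a per-plate cutoff, the plate mean of test compounds plus 3 SD, cut at about 30% in these data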;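 also: 0% = DMSO wells with GLD-1 and probe and 100% = wells lacking GLD-1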
Target sequence (Q17339 whole entry, looked up): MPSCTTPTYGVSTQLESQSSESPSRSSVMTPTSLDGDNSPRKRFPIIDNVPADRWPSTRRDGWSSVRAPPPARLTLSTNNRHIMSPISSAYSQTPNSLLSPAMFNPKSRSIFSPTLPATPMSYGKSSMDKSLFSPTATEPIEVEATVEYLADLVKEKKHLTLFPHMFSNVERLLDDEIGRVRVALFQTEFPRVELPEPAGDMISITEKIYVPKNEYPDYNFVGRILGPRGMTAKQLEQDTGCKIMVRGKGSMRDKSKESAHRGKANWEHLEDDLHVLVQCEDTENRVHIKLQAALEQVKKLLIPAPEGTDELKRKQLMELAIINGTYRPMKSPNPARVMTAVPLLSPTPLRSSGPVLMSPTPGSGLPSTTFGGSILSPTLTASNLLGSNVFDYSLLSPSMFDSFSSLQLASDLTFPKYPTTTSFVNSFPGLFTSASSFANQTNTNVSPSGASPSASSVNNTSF
Bcl-xL primary – blocks human Bcl-xL binding to Bim BH3 peptide. GST-Bcl-xL / FITC-Bim BH3 peptide fluorescence polarization. actives 0.7% (n = 320,000). inhibition, % at 10.9 µM. AID 2129. Q07817;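 active = inhibition above the mean of all tested compounds plus 3 SD, cutoff set per campaign, cut at about 30% in these data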;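 also: 0% = DMSO wells and 100% = unlabeled Bim-BH3 peptide competitor; inhibitors lower millipolarization by displacing the labeled peptide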
Mcl1 Bid PPI – disrupts binding of human Mcl-1 to Bid peptide; Q07820; TR-FRET Mcl-1/Bid-Dy647 peptide binding, 1536-well; inhibition, % at 21.7 µM; actives 0.97% (n = 220,000); AID 1021;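 active = compounds that cut the binding signal by more than half at the single screening dose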;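 also: His-tagged Mcl-1 with europium anti-His antibody binding Bid BH3 peptide; 0% = Mcl-1 plus peptide wells and 100% = peptide-only wells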
An asterisk follows results filed as active; x = no result given. Most compounds without a hit are left out; they make up all but 2.3% or so of the library.

SMILES	MCL1 BIM primary	Mcl1 Noxa PPI	Mcl-1 Bim block	GLD-1 TGE inh	Bcl-xL primary	Mcl1 Bid PPI
CC1=C(C(=O)Nc2ccccc2)C(c2ccccc2[N+](=O)[O-])NC(=O)N1 (centres undefined)	32	18	-1	17	36*	-27
Cc1csc(NC(=O)CSc2nc3sc(C)c(C)c3c(=O)[nH]2)n1	-10	-118	-4	-8	-3	63*
NC(=O)c1ccccc1Nc1nc2nc3ccccc3c(=O)n2cc1Br	28	9	x	28	31*	-4
Cc1ccc(Cl)c(OCCCN(C)Cc2ccccc2)c1	1	18	x	2	4	77*
CCN(CC)CCn1c(=O)n(-c2ccc(Cl)cc2)c(=O)c2c3c(sc21)CN(C)CC3	37	6	x	-41	35*	-16
O=C(Nc1ccc(Cl)cc1)/C(=C/c1cccc(O)c1)c1nc2ccccc2s1	-3	4	-4	10	-2	-1
Nc1nn2c(-c3ccccc3)cc(=O)[nH]c2c1N=Nc1ccc(Br)cc1	x	92*	1	x	x	36
Cc1cc(C)c2c(NC(=S)Nc3ccccc3)n[nH]c2n1	13	60*	1	-2	10	-37
NS(=O)(=O)c1ccc(CCNC(=O)CN2CCN(Cc3cccc4ccccc34)CC2)cc1	-21	x	x	2	-3	x
Cc1ccc(N(C(=O)C(F)(F)F)C(C(=O)NC2CCCCC2)c2cccs2)cc1C (centres undefined)	3	-9	1	-1	4	66*
O=Cc1ccc(OCC(=O)NCC2CCCO2)cc1 (centres undefined)	-3	x	x	5	-3	x
Cc1cc(NS(=O)(=O)c2ccc(Nc3nc(-c4ccc(O)cc4)cs3)cc2)no1	15	69*	0	-8	9	-39
COCCN=c1scc(-c2ccco2)n1/N=C/c1ccc(O)c(O)c1O	11	103*	7	-15	-15	3
COc1ccc(N2CCN(C(=O)c3cc(=O)c4cc(C)ccc4o3)CC2)cc1	-8	x	x	1	-1	x
COc1cccc(NC(C)(C)c2nnnn2-c2c(C)cccc2C)c1	5	36	x	4	-1	52*
COc1ccccc1C(=O)NCC(=O)NNC(=O)C1COc2ccccc2O1 (centres undefined)	-1	x	x	4	-1	x
Cc1ccc2c(=O)n3c(nc2c1)C(CC(C)C)NC(=O)c1ccc(Cl)cc1-3 (centres undefined)	x	x	x	7	x	x
CC(C)C[C@H]1CNC(=O)C(=O)N1C[C@H](C)NC(=O)Cc1ccccc1	1	x	x	1	5	x
Cc1ccc(NC(=O)CN2CCOCC2)cc1C	-4	x	x	6	3	x
O=C(O)CCc1ccc(-c2ccc(Br)cc2)n1Cc1ccco1	7	52*	0	3	2	-37
CCCS(=O)(=O)c1nc(S(=O)(=O)c2ccc(Cl)cc2)c(N2CCC(O)CC2)s1	9	x	x	-2	5	x
COc1cc(C2C(C#N)=C(N)Oc3cc(C)oc(=O)c32)cc2c1OCO2 (centres undefined)	2	51*	0	-4	12	-6
CCOc1cc(C=O)ccc1OS(=O)(=O)c1ccc(NC(C)=O)cc1	-1	39	-1	-3	5	52*
O=C1NC(=O)/C(=C\c2ccc(Br)o2)S1	36	x	x	6	17	x
CCCc1c(C(=O)N/N=C/c2cccc3ccccc23)nnn1-c1nonc1N	3	x	x	-1	2	x
SMILES	MCL1 BIM primary	Mcl1 Noxa PPI	Mcl-1 Bim block	GLD-1 TGE inh	Bcl-xL primary	Mcl1 Bid PPI
CCN(CC)c1ccc2cc(-c3nc4ccccc4n3C)c(=O)oc2c1	-6	1	3	-59	27	1
Cn1c2ccccc2c(=O)c2c(=O)n(C3CCCCCC3)c(C3CCCCC3)nc21	x	-30	-3	x	x	89*
CCNc1nc(NCc2ccccc2)nc(SCC(N)=O)n1	4	0	-1	-3	6	-26
CCOc1ccc(C2C3=C(Nc4nc(N)[nH]c(=O)c42)c2ccccc2C3=O)cc1 (centres undefined)	-1	76*	-7	9	12	52*
CCN1C(=O)[C@H]2[C@@H](c3ccc(-c4ccc(C(C)=O)cc4)cc3)N3CCC[C@@]3(C(=O)OC)[C@H]2C1=O	3	x	x	-2	3	x
CCc1nnc(NC(=O)c2cc(-c3ccc(C)o3)nc3ccccc23)s1	13	x	x	2	18	x
Cc1ccc2c(c1)-n1c(nc3cc(Cl)ccc3c1=O)C(CC(C)C)NC2=O (centres undefined)	x	x	x	4	x	x
